This assay can be described thus: cell-free HIV fusion peptide-binding blockers – biochemical, uHTS, fluorescence dequenching, primary screen (AID 1986). The conditions noted are these: 30 min, stronger effect = higher value.
Where [1] appears, read: measured here: repeat confirmation average inhibition, at 18.6 µM.

Structures are written as SMILES. “And” between values parts separate entries of the source, which are not always exact repeats. Identical values can stand only once. Out of some 290,000 compounds screened, about 890 (0.31%) were called active. Cut-off read from the data, not from the text of the source: active = inhibition mostly above about 52% (no sharp cut-off); inactive = mostly below about 76%. The list comes from a sample in which actives are over-represented; it also holds similar structures and randomly drawn compounds.

As usually defined, the inhibition is the drop in the measured response relative to a control, in per cent. `Cc1cc(S(=O)(=O)N2CCN(c3ccccn3)CC2)c(C)cc1Cl`: the inhibition (at 20 µM) was -0.6% (inactive).

`CCOc1cc(NC(=S)NCCCN2CCOCC2)c(OCC)cc1NC(=O)c1cccs1`: the inhibition (at 20 µM) is -2.2% (inactive). On the same count and under the same terms, then `CSc1ccc(S(=O)(=O)N2CCC(C(=O)NCC3CCCO3)CC2)cc1` (stereo not drawn), with -1.2% (inactive).

Regarding `COC(=O)Cc1cccc2c(=O)c3ccccc3oc12`, where the note is “at 20 µM”, the inhibition was -2% (inactive). Turning to `CCOc1ccccc1N(CC(=O)NCCc1ccccc1)C(=O)CCC(=O)Nc1ccccn1`, where the note is “at 20 µM”, the inhibition was 0% (inactive). On the same count and under the same terms, then `Cc1ccc(NC(=O)c2ccc(NCCc3ccccc3)c([N+](=O)[O-])c2)cc1F`, with 2.5% (inactive); and `CC(C)CC(C(=O)O)N1C(=O)C2C3c4ccccc4C(c4ccccc43)[C@@H]2C1=O` (stereo partly drawn), with -0.8% (inactive); and `Cc1ccc(/C=C2\SC(N3CCCC3)=NC2=O)cc1`, with -0.9% (inactive). With `O=[N+]([O-])c1ccc2c(c1)oc1ccccc12`, the inhibition (at 20 µM) was -0.8% (inactive). The same measure, in the same setting: then `Nc1nnc(CC(=O)N/N=C\c2cc([N+](=O)[O-])ccc2O)s1`, with 15.7% (inactive); and `C=C1c2cccc(O)c2C(O)=C2C(=O)[C@]3(O)C(O)=C(C(N)=O)C(=O)[C@@H](N(C)C)[C@@H]3[C@@H](O)[C@H]12`, with 63.7% (active).

With `COC(=O)c1sc2ncn(N)c(=O)c2c1C`, the inhibition (at 20 µM) was -0.5% (inactive).

Take `CC(C)CSC1=NSC2=NC(=O)/C(=C\c3coc4ccccc4c3=O)C(=N)N12`: the inhibition (at 20 µM) is 148% (inactive).

For `Cc1ccc(N2NC(=O)/C(=C/c3ccc(-c4ccc(Cl)c(C(=O)O)c4)o3)C2=O)cc1`, the inhibition (at 20 µM) is 29.4% (inactive). Still for that read-out and setting: under `COc1cc(/C=C2/C(=N)N3C(=NC2=O)SN=C3S(C)(=O)=O)ccc1OS(=O)(=O)c1ccc(C)cc1` stands 72.4% (active).

With `O=c1[nH]c(-[n+]2ccccc2)c(/C=N/NC([S-])=Nc2ccccc2)s1`, the inhibition by setting is: (at 20 µM) 97.7% (inactive); under setting [1], 27.6%. For `COC(=O)C1=NN(c2ccccc2)C2C(=O)N(c3ccccc3OC)C(=O)C12` (stereo not drawn), the inhibition (at 20 µM) is 1.2% (inactive). The same measure, in the same setting: then `CN(CCc1ccccn1)C1CCCN(S(=O)(=O)c2ccc(F)c(Cl)c2)C1` (stereo not drawn), with -0.2% (inactive); and `O=C(N/N=C/c1ccncc1)c1cccs1`, with -1.5% (inactive); and `O=C(O)c1ccc(/C=C/c2nc3sc4c(c3c(=O)[nH]2)CCC4)cc1`, with 33.6% (inactive). Turning to `CCOC(=O)CC1C(=O)NCCN1c1nc2c(C)cccn2c(=O)c1/C=C1\SC(=S)N(C(C)CC)C1=O` (stereo not drawn), where the note is “at 20 µM”, the inhibition was 137% (inactive). Regarding `O=C(O)c1cccc(Cn2c(Cl)c(/C=N/NC(=O)c3cc4ccccc4cc3O)sc2=O)c1`, the inhibition (at 20 µM) is 61.5% (active).

Regarding `COC(=O)/C(N=Nc1c(C)n(C)n(-c2ccccc2)c1=O)=C(\C)O`, the inhibition (at 20 µM) is 2.8% (inactive). On the same count and under the same terms, under `CCN1CCN(S(=O)(=O)CC2(C)C3CCC2(C)C(=O)C3Br)CC1` (stereo not drawn) stands -1.8% (inactive); under `O=C(N/N=C/c1ccccn1)c1cc(C2CC2)[nH]n1`, -0.3% (inactive); under `Cn1cccc1/C=C1\SC(=S)N(NC(=O)c2cccc(Cl)c2)C1=O`, 25.6% (inactive). Still for that read-out and setting: under `Cc1cc(/C=C2/C(=N)N3C(=NC2=O)SN=C3S(C)(=O)=O)c(C)n1-c1ccccc1F` stands 60.2% (active); under `CCSC1=NSC2=NC(=O)/C(=C\c3coc4ccccc4c3=O)C(=N)N12`, 89.7% (active); under `Nc1nnc(CC(=O)N/N=C/c2cc([N+](=O)[O-])cc(Br)c2O)s1`, 61.2% (active). Still for that read-out and setting: then `COc1ccc(OC)c(/C=C2\Oc3cc(OCC(=O)N4CC(O)C[C@H]4C(=O)O)ccc3C2=O)c1` (stereo partly drawn), with 2.3% (inactive). Consider `Cc1ccc(/C=N/N=C/c2ccc(C)cc2)cc1`, for which the inhibition (at 20 µM) was 0.6% (inactive). On the same count and under the same terms, under `COc1ccc(OC)c(/C=C2\SC(=S)N(Cc3cccnc3)C2=O)c1` stands 36.3% (inactive).

`CCOC(=O)c1cc2c(=O)n3cccc(C)c3nc2n(Cc2ccccc2Cl)c1=N`: the inhibition (at 20 µM) is -3.9% (inactive).

`Cc1ccc(C)n1-c1ccc(C(=O)O)cc1`: for the setting “at 20 µM”, the inhibition is -0.4% (inactive).

Take `CCOC(=O)c1c(NC(=O)N/N=C/c2ccc(O)c(OC)c2)sc(C(C)=O)c1C`: where the note is “at 20 µM”, the inhibition was -2.2% (inactive). As to `CSCC[C@H](NC(=O)N1CCn2c1nc1ccccc12)C(=O)N1CCCCC1`, where the note is “at 20 µM”, the inhibition was 1.5% (inactive). Same read-out and setting: then `Cc1ccc(-c2cc3c(n2-c2ccc(C(=O)O)cc2)CCCC3=O)cc1`, with 9.8% (inactive); and `O=C(N=c1ccn(-c2nc3ccccc3nc2NS(=O)(=O)c2ccc(Cl)cc2)cc1)c1cccs1`, with 19.3% (inactive). On the same count and under the same terms, under `O=C(NCC1(c2ccccc2)CCCC1)c1cccc(Br)c1` stands -2.2% (inactive); under `CCOC(=O)C1=NOC(CNC(=O)c2c(-c3ccccc3Cl)noc2C)C1` (stereo not drawn), 0.6% (inactive); under `O=S1(=O)C=CC(c2ccccc2)C1` (stereo not drawn), 0.2% (inactive). For the molecule `CCN(CC)c1ccc(/C=C/c2cccc[n+]2C)c(OC)c1`, the inhibition was 77.3% (active) (at 20 µM) and 63.6% under setting [1].

As to `CCN(CC)Cc1c(O)ccc2c(=O)c(-c3ccccc3)coc12`, the inhibition (at 20 µM) is -1.9% (inactive).

As for `O=C(O)C(Cc1ccccc1)N1C(=O)/C(=C/c2cccnc2)SC1=S` (stereo not drawn), the inhibition (at 20 µM) is 1.1% (inactive). With `CCOc1cc(/C=N/NC(=O)CN2CCOCC2)ccc1OCc1ccc(Cl)cc1`, the inhibition (at 20 µM) is 0.5% (inactive).

On to `CCCCOC(=O)c1ccc(N=Nc2c(C)c(C#N)c(O)[nH]c2=O)cc1`, for which the inhibition is, setting by setting: (at 20 µM) 77.6% (active); under setting [1], 93.8%. With `CN(C)c1nc(N)c([N+](=O)[O-])c(NCc2ccccc2)n1`, where the note is “at 20 µM”, the inhibition was -1.3% (inactive). For `COc1ccc(-c2nc(NC(=O)C3CC(=O)N(c4ccc5c(c4)OCCO5)C3)sc2C)cc1` (stereo not drawn), the inhibition (at 20 µM) is 2.7% (inactive). Same read-out and setting: under `O=C(O)c1ccc(-n2ncc3c2/C(=C/c2cccc([N+](=O)[O-])c2)CC3)cc1` stands 66.7% (active); under `CCOC(=O)CCSc1nc(C(C)(C)C)cc(C(F)(F)F)c1C#N`, -0.1% (inactive); under `N[C@@H](Cc1cc(I)c(Oc2ccc(O)c(I)c2)c(I)c1)C(=O)O`, 30.3% (inactive). On the same count and under the same terms, under `CCC1(CC)Cc2ccccc2C(=C(C#N)C#N)N1` stands 0.7% (inactive). With `COc1cc(/C=C2/C(=O)NN(c3ccc(Cl)cc3)C2=O)cc(OC)c1O`, the inhibition (at 20 µM) was 93.4% (active) and the inhibition under setting [1] was determined as 53.7%. For `O=C(COC(=O)c1cc[n+]([O-])cc1)Nc1ccc(SC(F)F)cc1`, where the note is “at 20 µM”, the inhibition was 2.4% (inactive). Consider `Cc1ccc(S(=O)(=O)NC(=O)c2ccc(Br)o2)c(C)c1`, for which the inhibition (at 20 µM) is -0.8% (inactive).

Regarding `Cc1cccc(NC(=O)CN2C(=O)S/C(=C\c3ccc(-c4cccc(C(=O)O)c4C)o3)C2=O)c1`, under “at 20 µM”, the inhibition is 55.2% (active). The same measure, in the same setting: under `O=c1cc(O)c2sc(Nc3ccc(Cl)c(F)c3)nc2[nH]1` stands 46.9% (inactive).

As for `Cc1oncc1C(=O)NC1CCCCC1`, the inhibition (at 20 µM) is 0.8% (inactive). On the same count and under the same terms, then `O=C(O)CCCCC1SCC2NC(=O)NC21` (stereo not drawn), with 0.9% (inactive) and -0.7% (inactive); and `O=C(CSc1nnc(-c2ccccc2F)o1)NC1CCCCC1`, with -0.3% (inactive). For `O=c1/c(=C/c2ccc(O)c([N+](=O)[O-])c2)sc2nc3ccccc3n12`, under “at 20 µM”, the inhibition is 50.3% (active). Still for that read-out and setting: then `C=CCn1cc(/C=C/c2cc[n+](C)cc2)c2ccccc21`, with 185% (inactive). Turning to `COC(=O)CN1C(=S)N(c2ccc(OC)cc2)C(=O)/C1=C/c1ccc(N2CCOCC2)cc1`, the inhibition (at 20 µM) was 73.4% (active).

With `N#Cc1c(-c2ccco2)cc(-c2ccccc2)[nH]c1=O`, the inhibition by setting is: (at 20 µM) 50.8% (inactive); under setting [1], 12.4%. As to `O=Cc1ccc2noc(-c3ccc(F)cc3)c2c1`, the inhibition is 75.6% (active) (at 20 µM) and 79.8% under setting [1]. Consider `COc1ccc(/C=C2\OC(=S)N(C)C2=O)cc1`, for which the inhibition (at 20 µM) was -1.3% (inactive).

In the case of `CN1CCN(c2ccc(NC(=O)COc3ccccc3[N+](=O)[O-])cc2)CC1`, the inhibition (at 20 µM) is -1.4% (inactive).

For the origin of these results see PubChem BioAssay AID1986 (Sanford-Burnham Center for Chemical Genomics, 2009).
